Measurements reported in PubChem BioAssay AID2501 (Southern Research Specialized Biocontainment Screening …, 2010).
About 1,200 (55%) of roughly 2,200 compounds were called active. No cut-off is given here; in the data, nearly all actives have IC50 up to about 92 µM. The set was probably picked from earlier hits. The list shows a part of the results.

Test: counter assay for TAg ATPase ADP read-out – biochemical, ADP-Hunter, fluorescence, counter-screen (AID 2501);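 note: purified T antigen ATPase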;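 for inhibition: 0% = enzyme with vehicle and 100% = reference inhibitor wells; higher means more inhibition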
Details: series mostly up to 100 µM; inhibition: at the top concentration

SMILES	inhibition	IC50
Cc1ccc(/C=N\NC(=O)COc2ccc(C)cc2[N+](=O)[O-])cc1		23.3 µM (active)
NC(=O)c1sc2nnc(-c3ccccc3)c(-c3ccccc3)c2c1N	19.4% (inactive)	
Cc1cccc(-c2ncc(CN3CCCC(CO)(Cc4ccccc4C)C3)cn2)c1 (stereo unspecified)	10.8% (inactive)	
Oc1ccc(Nc2nc(Cl)nc(NCc3ccco3)n2)cc1		6.71 µM (active)
CCCCNC(=O)c1sc(=S)n2c1[nH]c(=O)c1ccccc12		57.9 µM (active)
Nc1c(/C=C2/C=CC(=O)C(O)=C2)c(=O)nc2sc(CC(=O)N3CCCC3)nn12		8.26 µM (active)
COc1cccc(NC(=O)CC2(CC(=O)O)CCCC2)c1	-18.3% (inactive)	
Cc1cccc(C)c1NC(=O)CSCC(=O)c1ccc(O)c(O)c1		10.3 µM (active)
CCOc1cccc(=O)c2c(C)n(Cc3ccco3)c(C)c12	27.8% (inactive)	
CN(C)c1ccc(NC2=C([N+](=O)[O-])CS(=O)(=O)C2)cc1		3.14 µM (active)
Cc1cc(-c2n[nH]c(=S)n2/N=C/c2cccs2)n[nH]1		52.3 µM (active)
Oc1ccc(CCNc2c3ccccc3nc3ccccc23)cc1O		6.72 µM (active)
COc1cc(OC)c(C2CC(=O)N3CN(c4ccccc4C)CSC3=C2C#N)cc1OC (stereo unspecified)	26.7% (inactive)	
CC(NCC(=O)Nc1cc(S(=O)(=O)N2CCCCCC2)ccc1Cl)c1ccccc1 (stereo unspecified)	-3.95% (inactive)	
CC(C)N1CN(c2ccccc2)C(=S)N(c2ccccc2)C1	13.2% (inactive)	
CCS(=O)(=O)C1=NN2C(=N)/C(=C\c3ccc(OC(=O)c4ccco4)c(OC)c3)C(=O)N=C2S1		54.2 µM (active)
C=CCN1C(=O)/C(=C\C(C)=C\c2ccccc2)SC1=S	-42.1% (inactive)	
O=[N+]([O-])c1ccc(SCCc2ccncc2)cc1	-30.2% (inactive)	
N#CC1=C2SCN(Cc3ccccc3)CN2C(=O)CC1c1cccs1 (stereo unspecified)	17.8% [at 25 µM] (inactive)	
Nc1nc2ccc(S(=O)(=O)N3CCCCC3)cc2s1	-1.74% (inactive)	
CSS(=O)(=O)c1cccc2cccnc12	5.86% (inactive)	
CCN(CC)c1ccc(NC(=S)NC(=O)C2CCC2)cc1		7.07 µM (active)
COc1ccc(-n2cc(CN3CCCC3)c(-c3cccc(F)c3)n2)cc1	-4.56% (inactive)	
CCOC(=O)N1CCN(C(=O)c2ccc3c(SCC(=O)O)c4c(nc3c2)CCCC4)CC1	-5.78% (inactive)	

SMILES	inhibition	IC50
CC(=O)Nc1sc(N/N=C\c2ccco2)nc1-c1cccs1		74 µM (active)
CCOCCCn1c(SCC(=O)Nc2cc(OC)ccc2OC)nc2ccccc2c1=O	-11.5% (inactive)	
Cc1cc(=O)oc2c(N)c(O)ccc12		2.9 µM (active)
O=C(O)c1cc(S(=O)(=O)Nc2ccc3oc(=O)sc3c2)ccc1O	13.4% [at 50 µM] (inactive)	
O=C(O)C(Cc1ccccc1)N1C(=O)/C(=C/C=C/c2ccco2)SC1=S (stereo unspecified)	-0.25% (inactive)	
Cc1cccc(C)c1NCC(=O)N1CCN(Cc2ccccc2)CC1	-18.3% (inactive)	
Cc1ccc(N=c2oc3cc(O)ccc3cc2C(N)=O)cc1		17.1 µM (active)
O=C(C1=C[C@H](C2CCCCC2)C[C@H](OCCCCO)O1)N1CCN(Cc2ccc3c(c2)OCO3)CC1	-36% (inactive)	
COc1cc(/C=N/NC(=O)c2ccoc2C)cc(OC)c1O		18.5 µM (active)
COCCNC(=S)N/N=C(\C)c1ccc(O)cc1		3.77 µM (active)
S=c1[nH]nc(-c2n[nH]c3c2CCC3)n1/N=C/C=C/c1ccco1		28.2 µM (active)
O=C(COC(=O)COc1cccc(C(F)(F)F)c1)NC1CCCC1	2.64% (inactive)	
O=C1NN(c2ccccc2)C(=O)/C1=C\c1ccc(-c2cc([N+](=O)[O-])ccc2O)o1		6.89 µM (active)
CCOc1ccc2ccccc2c1C(=O)N[C@@H]1C(=O)N2[C@@H]1SC(C)(C)[C@@H]2C(=O)O	25.5% (inactive)	
Cc1nn(-c2ccc(Cl)cc2)c2[nH]c(=O)c(CNCc3ccc4c(c3)OCO4)cc12	-5.68% (inactive)	
Cc1ccc(C(C(=O)NCc2ccc(F)cc2)N(CCCO)C(=O)C2COc3ccccc3O2)o1 (stereo unspecified)	-18.2% (inactive)	
O=C(O)c1cccc(S(=O)(=O)Nc2ccc3oc(=O)sc3c2)c1	24.3% (inactive)	
Cc1cc(C)c(S(=O)(=O)Nc2cc(SCC(=O)O)c(O)c3ccccc23)cc1C	-494% (inactive)	
COc1ccc(C(=O)N2CCN(C(=O)C3COc4ccccc4O3)CC2)cc1 (stereo unspecified)	-0.44% (inactive)	
COC(=O)/C=C/C(=O)Nc1ccc(O)c(Cl)c1		6.19 µM (active)
CCOC(=O)c1[nH]c2ccccc2c1NC(=S)Nc1cccc(C)c1C		29 µM (active)
Cc1ccc(-c2c3c([nH]c(=S)c2C#N)CCCC3)o1	15.4% [at 50 µM] (inactive)	
O=c1c2ccccc2sn1-c1cc(S(=O)(=O)N2CCOCC2)ccc1N1CCOCC1		12.5 µM (active)
COC(=O)C1=C(O)/C(=C\c2ccc(O)c(OC)c2)N=C1C		3.81 µM (active)

SMILES	inhibition	IC50
CCOC(=O)c1[nH]nc(-c2cc(CC)c(O)cc2O)c1-c1cscn1		7.84 µM (active)
N#C/C(=C\c1ccc(O)c(O)c1)C(=O)Nc1ccccc1		12.6 µM (active)
COc1ccc(N=Nc2c(N)n[nH]c2N)cc1		6.12 µM (active)
Cc1nn(-c2ccccc2)c2[nH]c(=O)c(CNc3ccc(N4CCOCC4)cc3)cc12		3.77 µM (active)
CCOC(=O)C1(Cc2ccccc2)CCN(Cc2cnn(C(C)C)c2)CC1		26.4 µM (active)
COc1cc(/C=C2/C(=O)NN(c3ccc(Cl)cc3)C2=O)ccc1OC(=O)c1ccco1		80 µM (active)
COc1cc(/C=N/N(C)C)cc(Br)c1O		3.75 µM (active)
COc1ccc(C2=CC3=C(Br)C(=O)C(C)(OC(=O)c4cccs4)C(=O)C3=CO2)cc1 (stereo unspecified)	20.1% (inactive)	
CC1CCCN(c2ccc(N)cc2C(N)=O)C1 (stereo unspecified)		3.15 µM (active)
N=C1/C(=C/c2ccc(Br)o2)C(=O)N=C2SC(CC(=O)N3CCCC3)=NN12	-27.2% (inactive)	
c1coc(-c2nc(-c3ccco3)c(-c3ccco3)nc2-c2ccco2)c1	-94.1% (inactive)	
CCN(CC)c1ccc(NC(=O)c2ccco2)cc1		4.57 µM (active)
Nc1ccc(O)c2ccccc12	5.37% (inactive)	
Oc1ccc(-c2nc(-c3ccc(O)c(O)c3)cs2)cc1		17.4 µM (active)
C[C@H](CCC(=O)O)[C@H]1CC[C@H]2[C@@H]3CC[C@@H]4C[C@H](O)CC[C@]4(C)[C@H]3CC[C@]12C	-14.9% (inactive)	
COc1cc(/C=N/n2nnnc2N)ccc1O		2.77 µM (active)
Nc1c(-c2ccccc2)c(CN2CCOCC2)nn1-c1ccc(F)cc1	-7.99% (inactive)	
CN(C(=O)c1ccccc1C(=O)OCC(=O)NCc1cccs1)C1CCCCC1		44.1 µM (active)
C=CCOc1ccc(C2NC(=S)NC(c3ccccc3)=C2C(C)=O)cc1OC (stereo unspecified)	18.3% [at 50 µM] (inactive)	
O=C1Nc2ccccc2/C1=N\N=C\c1ccc(O)c(O)c1		8.1 µM (active)
CCn1c(/C=C/c2ccc(O)c(O)c2)nc2ccccc2c1=O		64.8 µM (active)
c1ccc(-c2cccc(-c3ccccn3)n2)nc1	-3.39% (inactive)	
COc1ccccc1Nc1nc(C)cs1	18.6% (inactive)	
CC(C)(C)OC(=O)N/N=C/c1ccc(N2CCOCC2)s1		8.25 µM (active)

SMILES	inhibition	IC50
Oc1cc(O)c2c(c1)O[C@H](c1ccc(O)c(O)c1)[C@@H](O)C2		11.9 µM (active)
COc1ccc(O)c(C(=O)C2c3ccccc3C(=O)N2c2ccc(C)cc2)c1 (stereo unspecified)	-11.1% (inactive)	
CCn1c(SCC(=O)N/N=C/c2ccc(O)c(OC)c2)nc2ccccc21		6.63 µM (active)
O=C1/C(=C/C=C/c2ccco2)SC(=S)N1NS(=O)(=O)c1ccccc1	22.8% [at 12.5 µM] (inactive)	
CCN(CC)c1ccc(/C=N/O)cc1		4.69 µM (active)
COc1cc(SC#N)ccc1N=Cc1c(C)[nH]n(-c2cccc3ccccc23)c1=O	16% (inactive)	
Cc1ccc2oc(=O)c(/C=C(\O)C(C)(C)C)nc2c1		6.56 µM (active)
Oc1ccc(-c2cn3ccccc3n2)cc1		3.69 µM (active)
C=CCn1c(SCC(=O)c2ccc(O)c(O)c2)nnc1-c1cccnc1		8.61 µM (active)
Nc1cc(CN2C(=O)c3ccccc3C2=O)cc(Cl)c1O		4.47 µM (active)
COc1cccc(CNc2ccc3[nH]c(=O)[nH]c3c2)c1OCc1ccccc1		3.98 µM (active)
O=C(CCn1c(=O)oc2cc(Cl)ccc21)Nc1ccc(O)cc1		3.84 µM (active)
Cc1ccsc1C(=O)NCc1ccccc1Cl		81.4 µM (active)
O=C(N/N=C/c1ccc(O)c(O)c1)c1cccc(S(=O)(=O)N2CCCC2)c1		4.88 µM (active)
COc1cc(O)ccc1C(=O)CCc1ccc(O)cc1		6.75 µM (active)
CNC[C@@H](C)NC[C@@H](Cc1ccccc1)NCCc1ccccc1	2.97% (inactive)	
O=C(COc1ncnc2sccc12)N1CCN(c2ccccc2)CC1	1.41% (inactive)	
O=S(=O)(Nc1ccc2c(c1)nc1n2CCOC1)c1ccccc1	-20.6% (inactive)	
Cc1ccc(-n2c(-c3cc(-c4ccco4)[nH]n3)n[nH]c2=S)c(Br)c1	27.1% (inactive)	
CC1(C)CC(=O)C(C=Nc2ccc(O)cc2)=C(O)C1		2.78 µM (active)
O=c1cc(CN2CCN(c3ccc(O)cc3)CC2)nc2scc(-c3ccccc3)n12		9.38 µM (active)
O=c1oc2ccccc2c2oc3cc(O)c(O)cc3c12		8.13 µM (active)
Nc1cnc(Nc2ccc(Br)cc2)nc1N		12.1 µM (active)
O=C(Cn1c(=O)oc2ccccc21)Nc1n[nH]c(=S)s1		88.8 µM (active)
